# Results from PubChem BioAssay (Tox21).
# Inconclusive results are not listed. A call without a number means that no potency is given here. The source made the active and inactive calls. Calls come from the whole dose curve; as a rule, active = well fitted activation curve with a large enough effect in the repeat runs; inconclusive = weak or mixed curves; inactive = flat fitted curve, though single readings scatter.
# Test: A CellTox Green Cytotoxicity Assay to monitor cytotoxicity in HEK293 cells - 8 hour (AID 1224884); note: nearly all actives have a fitted effect of over 35% in size
# Settings: CellTox Green fluorescence; series mostly up to 76.8 µM
# Text: National Center for Advancing Translational Sciences [NCATS]
# NIH Chemical Genomics Center [NCGC]
# U.S. Environmental Protection Agency [EPA]
# National Institutes of Environmental Health Sciences [NIEHS]
# National Toxicology Program [NTP]
# Cell-based models are critical for drug discovery. Determining the natural cytotoxic effects resulting from test compounds is an essential research activity. A CellTox Green Cytotoxicity Assay to monitor cytotoxicity in real time of continues cell culture during 40 hours of the compound treatment was used to screen Tox21 10K library compounds in Hek293 cells. CellTox Green Cytotoxicity Assay is a nonlytic, homogeneous, biofluorescent method to measure cytotoxicity in cell culture after experimental manipulation. The assay system uses a proprietary asymmetric cyanine dye that is excluded from viable cells but preferentially stains the dead cell's DNA. […] Viable cells produce no appreciable increases in fluorescence. Therefore, the fluorescence signal produced by the binding interaction with dead cell DNA is proportional to cytotoxicity.
# The mixture of Hek293 cell suspension and reagents were dispensed at 600cells/6 ul/well in 1536-well tissue culture treated black solid bottom plates using a Multidrop dispenser. After the assay plates were incubated at a 37 C/5% CO2 incubator for 5 hours, 23 nL of compounds dissolved in DMSO, positive and negative controls was transferred to the assay plate by a pintool work station. The plates were incubated at 37 C for 40 hours. The fluorescence intensity were measured at 0h, 8h, 16h, 24h, 32h and 40h time points using ViewLux plate reader during compound treatment.
row,Structure (SMILES),Potency
1,O=C(O)C(=O)O,inactive
2,CC(O)CO (stereo not given),inactive
3,CCCNC(=O)NS(=O)(=O)c1ccc(Cl)cc1,inactive
4,CC(C)[C@@H]1CC[C@@H](C)C[C@H]1O,inactive
5,O=c1ccc2ccccc2o1,inactive
6,COc1c2occc2cc2ccc(=O)oc12,inactive
7,CCCC(CCC)C(=O)O,inactive
8,c1ccc2[nH]ccc2c1,inactive
9,O=C(O)c1cccc([N+](=O)[O-])c1,inactive
10,Cn1cc[nH]c1=S,inactive
11,OC(Cn1cncn1)(Cn1cncn1)c1ccc(F)cc1F,inactive
12,Nc1ccn([C@H]2CC[C@@H](CO)O2)c(=O)n1,inactive
13,NC(=O)c1cnccn1,inactive
14,Cc1cc(=O)[nH]c(=S)[nH]1,inactive
15,CCC1(c2ccccc2)C(=O)NCNC1=O,inactive
16,O=C(O)/C=C\C(=O)O,inactive
17,NC(=O)c1ccccc1O,inactive
18,O=C(C1CCCCC1)N1CC(=O)N2CCc3ccccc3C2C1 (stereo not given),inactive
19,O=C(O)c1cc(N=Nc2ccc(S(=O)(=O)Nc3ccccn3)cc2)ccc1O,inactive
20,Cc1ccc(S(=O)(=O)NC(=O)NN2CCCCCC2)cc1,inactive

row,Structure (SMILES),Potency
1,CC(=O)OCC(COC(C)=O)OC(C)=O,inactive
2,Nc1ccc(S(=O)(=O)c2ccc(N)cc2)cc1,inactive
3,Cc1ccccc1C(OCCN(C)C)c1ccccc1 (stereo not given),inactive
4,CCCC(O)C(CC)CO (stereo not given),inactive
5,C1N2CN3CN1CN(C2)C3,inactive
6,CC(C)(Oc1ccc(C2CC2(Cl)Cl)cc1)C(=O)O (stereo not given),inactive
7,O=C(O)CCC(=O)O,inactive
8,Cn1c(=O)c2[nH]cnc2n(C)c1=O,inactive
9,CC(=O)Nc1nnc(S(N)(=O)=O)s1,inactive
10,C[C@]12C=CC(=O)C=C1CC[C@@H]1[C@@H]2[C@@H](O)C[C@@]2(C)[C@H]1CC[C@]2(O)C(=O)CO,inactive
11,O=C(O)c1cccnc1,inactive
12,CC(=O)NS(=O)(=O)c1ccc(N)cc1,inactive
13,O=C(O)c1[nH]n(-c2ccc(S(=O)(=O)O)cc2)c(=O)c1N=Nc1ccc(S(=O)(=O)O)cc1,inactive
14,O=C1NC(=O)c2ccccc21,inactive
15,Cc1ccc(C)c(OCCCC(C)(C)C(=O)O)c1,inactive
16,CCCCCCCCCCCCCCCC(=O)O,inactive
17,O=c1cc[nH]c(=S)[nH]1,inactive
18,O=C(O)CS,inactive
19,COc1ccc2[nH]cc(CCNC(C)=O)c2c1,inactive
20,CC(O)CN(CCN(CC(C)O)CC(C)O)CC(C)O (stereo not given),inactive
